The supplement of paper PMC10849652
Targets with a hit are over-represented here; the source holds about 7,900 in all. About 0.6% of all pairs of compound and target were hits.

Experiments:
Test in all cases: log2 fold change, soluble protein after heating vs DMSO (PISA); higher = thermal stabilisation; K562 cells, 10 uM, 30 min; active = over 0.2 and 3.5 SD of the protein, either way, in both replicates (recomputed)
IRAK-1-4 Inhibitor I = compound: C1COCCN1CCN2C3=CC=CC=C3N=C2NC(=O)C4=CC(=CC=C4)[N+](=O)[O-] [IRAK-1-4 Inhibitor I]
Procedure, shortened: (§1)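 K562 cells at 2×10^6 cells/mL were exposed to 10 μM compound for 30 min, then aliquots were heated for 3 min across 48°C-58°C, pooled, and extracted in PBS containing 0.5% NP-40 at 4°C. The supernatant after 21,000xg for 90 min was taken as soluble protein and measured by TMTpro 16plex LC-MS/MS with channel sums equalised. Thermal stability is reported relative to control samples, with values from duplicates. Fold changes are given on a log2 scale.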

ibrutinib = compound: C=CC(=O)N1CCC[C@@H](n2nc(-c3ccc(Oc4ccccc4)cc3)c3c(N)ncnc32)C1 [ibrutinib]
Procedure, shortened: as §1

[1] = compound: CC(=O)c1cnc2ccc(-c3cc(Cl)c(O)c(Cl)c3)nc2c1N[C@H]1CC[C@H](CN(C)C)CC1
Procedure, shortened: as §1

ralimetinib = compound: CC(C)(C)Cn1c(N)nc2ccc(-c3[nH]c(C(C)(C)C)nc3-c3ccc(F)cc3)nc21 [ralimetinib]
Procedure, shortened: as §1

[2] = compound: CC(C)(O)CC(=O)NCCn1ccc2ncnc(Nc3ccc(Oc4cccc(C(F)(F)F)c4)c(Cl)c3)c21
Procedure, shortened: as §1

[3] = compound: CC(C)C1=C2N=C(C=C(N2N=C1)NCC3=CC=CC=C3)NCCCCCCN
Procedure, shortened: as §1

[4] = compound: CC(C)C[C@@H](C=O)NC(=O)[C@H](CC(C)C)NC(=O)[C@H](CC(C)C)NC(=O)OCc1ccccc1
Procedure, shortened: as §1

pinometostat = compound: CC(C)N(C[C@H]1O[C@@H](n2cnc3c(N)ncnc32)[C@H](O)[C@@H]1O)[C@H]1C[C@@H](CCc2nc3cc(C(C)(C)C)ccc3[nH]2)C1 [pinometostat]
Procedure, shortened: as §1

[5] = compound: CC1=C(C(CC(=O)N1)C2=CC=C(C=C2)C(F)(F)F)C(=O)NC3=C(C=C4C(=C3)C=NN4)F
Procedure, shortened: as §1

[6] = compound: CC1=C(C2=C(C=C1)C(=O)C3=CC=CC=C3N2CCCN)C
Procedure, shortened: as §1

[7] = compound: CC1=C(C=C(C=C1)NC(=O)C2=CC(=CC=C2)C(C)(C)C#N)NC3=CC4=C(C=C3)N=CN(C4=O)C
Procedure, shortened: as §1

[8] = compound: CC1=C(C=C(C=C1)NC(=O)C2=CC(=CC=C2)N(C)C)NC(=O)C3=CC=C(C=C3)O
Procedure, shortened: as §1

[9] = compound: CC1=CC=C(C=C1)SC2=C3C=C(SC3=CN=C2)C(=O)N
Procedure, shortened: as §1

[10] = compound: CC1=NC(=CC=C1)C2=C(N=C(N2)C(C)(C)C)C3=CC4=NC=CN=C4C=C3
Procedure, shortened: as §1

Nexturastat A = compound: CCCCN(Cc1ccc(C(=O)NO)cc1)C(=O)Nc1ccccc1 [Nexturastat A]
Procedure, shortened: as §1

vemurafenib = compound: CCCS(=O)(=O)Nc1ccc(F)c(C(=O)c2c[nH]c3ncc(-c4ccc(Cl)cc4)cc23)c1F [vemurafenib]
Procedure, shortened: as §1

[11] = compound: CCCS(=O)(=O)Nc1ccc(F)c(C(=O)c2c[nH]c3ncc(Cl)cc23)c1F
Procedure, shortened: as §1

[12] = compound: CCCc1cc(C)[nH]c(=O)c1CNC(=O)c1cc(-c2ccnc(N3CCN(C)CC3)c2)cc2c1cnn2C(C)C
Procedure, shortened: as §1

givinostat = compound: CCN(CC)Cc1ccc2cc(COC(=O)Nc3ccc(C(=O)NO)cc3)ccc2c1 [givinostat]
Procedure, shortened: as §1

barasertib = compound: CCN(CCCOc1ccc2c(Nc3cc(CC(=O)Nc4cccc(F)c4)[nH]n3)ncnc2c1)CCOP(=O)(O)O [barasertib]
Procedure, shortened: as §1

Measured: log2 fold change

SEC24A (UniProt O95486)
inactive: IRAK-1-4 Inhibitor I -0.038 | ibrutinib -0.017 | [1] -0.013 | ralimetinib 0.018 | [2] -0.066 | [3] -0.057 | [4] -0.005 | pinometostat 0.005 | [5] 0.009 | [6] 0.019 | [7] 0.025 | [8] -0.089 | [9] 0 | [10] 0.012 | Nexturastat A -0.04 | vemurafenib 0.023 | [11] 0.051 | [12] 0.08 | givinostat 0.072 | barasertib 0.006

SETMAR (UniProt Q53H47)
inactive: IRAK-1-4 Inhibitor I 0.093 | ibrutinib -0.04 | [1] -0.135 | ralimetinib -0.025 | [2] 0.047 | [3] 0.227 | [4] -0.061 | pinometostat 0.078 | [5] 0.012 | [7] 0.128 | [8] 0.061 | [9] -0.023 | [10] -0.049 | Nexturastat A -0.041 | vemurafenib 0.018 | [11] 0.021 | [12] 0.01 | givinostat -0.036 | barasertib 0.051
active: [6] 0.509

RARS (UniProt P54136)
Chain of UniProt P54136 (P54136 whole entry, looked up): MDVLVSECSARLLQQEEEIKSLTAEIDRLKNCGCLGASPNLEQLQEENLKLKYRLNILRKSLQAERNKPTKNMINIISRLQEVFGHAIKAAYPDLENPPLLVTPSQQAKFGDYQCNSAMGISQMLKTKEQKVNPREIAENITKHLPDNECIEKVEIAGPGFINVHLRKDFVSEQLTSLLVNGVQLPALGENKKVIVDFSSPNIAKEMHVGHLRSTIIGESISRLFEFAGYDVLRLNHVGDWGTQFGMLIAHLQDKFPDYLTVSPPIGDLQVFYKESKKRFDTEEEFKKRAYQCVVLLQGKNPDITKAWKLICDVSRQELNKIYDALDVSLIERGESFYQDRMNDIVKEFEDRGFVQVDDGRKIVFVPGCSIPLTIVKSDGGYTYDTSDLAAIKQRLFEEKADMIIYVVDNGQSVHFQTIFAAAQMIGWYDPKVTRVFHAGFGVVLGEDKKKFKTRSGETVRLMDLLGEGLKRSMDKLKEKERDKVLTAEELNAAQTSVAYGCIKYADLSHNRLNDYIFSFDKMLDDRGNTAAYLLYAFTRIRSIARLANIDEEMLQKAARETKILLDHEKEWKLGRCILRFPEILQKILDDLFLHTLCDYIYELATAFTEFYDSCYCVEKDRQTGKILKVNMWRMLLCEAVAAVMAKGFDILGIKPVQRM
active: [3] -0.545
inactive: IRAK-1-4 Inhibitor I -0.087 | ibrutinib -0.024 | [1] 0.12 | ralimetinib 0.097 | [2] -0.001 | [4] 0.096 | pinometostat 0.32 | [5] 0.03 | [6] 0.009 | [7] 0.005 | [8] 0.006 | [9] -0.011 | [10] -0.048 | Nexturastat A 0.325 | vemurafenib -0.018 | [11] 0.058 | [12] 0.075 | givinostat 0.016 | barasertib 0.037

RPTOR (UniProt Q8N122)
inactive: IRAK-1-4 Inhibitor I 0 | ibrutinib 0.051 | [1] -0.145 | ralimetinib -0.022 | [2] -0.129 | [3] -0.187 | [4] -0.011 | pinometostat -0.012 | [5] -0.03 | [6] 0.009 | [7] 0.009 | [8] 0.019 | [9] 0.027 | [10] 0.025 | Nexturastat A -0.018 | vemurafenib 0.017 | [11] 0.09 | [12] 0.012 | givinostat -0.007 | barasertib -0.007

SASH1 (UniProt O94885)
Chain of UniProt O94885 (O94885 whole entry, looked up): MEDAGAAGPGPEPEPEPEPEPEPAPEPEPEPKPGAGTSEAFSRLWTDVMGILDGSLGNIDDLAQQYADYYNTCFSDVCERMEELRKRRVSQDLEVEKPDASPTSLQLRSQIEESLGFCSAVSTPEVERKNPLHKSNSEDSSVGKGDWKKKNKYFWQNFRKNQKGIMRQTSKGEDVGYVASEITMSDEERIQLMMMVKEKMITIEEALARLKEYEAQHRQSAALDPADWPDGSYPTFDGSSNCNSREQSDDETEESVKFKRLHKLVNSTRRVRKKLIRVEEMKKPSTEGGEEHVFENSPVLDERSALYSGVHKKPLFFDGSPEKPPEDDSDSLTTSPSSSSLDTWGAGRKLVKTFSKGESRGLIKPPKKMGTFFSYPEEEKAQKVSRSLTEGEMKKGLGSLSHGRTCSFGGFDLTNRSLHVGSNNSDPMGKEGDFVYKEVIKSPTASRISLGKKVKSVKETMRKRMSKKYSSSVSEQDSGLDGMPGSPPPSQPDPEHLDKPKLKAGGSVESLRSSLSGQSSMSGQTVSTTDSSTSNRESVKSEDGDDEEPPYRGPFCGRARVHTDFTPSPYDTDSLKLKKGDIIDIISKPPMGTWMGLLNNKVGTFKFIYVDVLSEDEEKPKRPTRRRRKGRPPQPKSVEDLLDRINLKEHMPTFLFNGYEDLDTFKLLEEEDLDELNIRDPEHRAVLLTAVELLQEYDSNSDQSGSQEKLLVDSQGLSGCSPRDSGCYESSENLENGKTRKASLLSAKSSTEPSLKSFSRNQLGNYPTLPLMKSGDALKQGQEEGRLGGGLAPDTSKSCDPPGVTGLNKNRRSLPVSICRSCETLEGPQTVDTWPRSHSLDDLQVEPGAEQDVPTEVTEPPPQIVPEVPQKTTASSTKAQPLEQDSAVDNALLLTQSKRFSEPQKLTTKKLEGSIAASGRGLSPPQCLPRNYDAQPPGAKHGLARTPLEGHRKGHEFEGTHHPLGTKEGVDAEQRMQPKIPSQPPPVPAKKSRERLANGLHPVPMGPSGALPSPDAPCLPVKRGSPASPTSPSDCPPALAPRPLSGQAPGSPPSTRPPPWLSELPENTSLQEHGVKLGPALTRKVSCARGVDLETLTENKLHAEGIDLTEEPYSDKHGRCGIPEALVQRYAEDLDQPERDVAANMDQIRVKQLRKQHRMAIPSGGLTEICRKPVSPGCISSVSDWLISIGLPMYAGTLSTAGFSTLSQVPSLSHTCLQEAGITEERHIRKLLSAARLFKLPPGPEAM
inactive: IRAK-1-4 Inhibitor I 0.145 | ibrutinib -0.069 | [1] -0.097 | ralimetinib -0.138 | [2] 0.002 | [3] -0.25 | [4] 0.152 | pinometostat 0.081 | [5] -0.077 | [6] 0.07 | [7] 0.046 | [8] -0.013 | [9] 0.024 | [10] 0.01 | Nexturastat A 0.038 | vemurafenib -0.043 | [11] 0.097 | [12] -0.031 | givinostat -0.063 | barasertib 0.071

RRAGB (UniProt Q5VZM2)
Chain of UniProt Q5VZM2 (Q5VZM2 whole entry, looked up): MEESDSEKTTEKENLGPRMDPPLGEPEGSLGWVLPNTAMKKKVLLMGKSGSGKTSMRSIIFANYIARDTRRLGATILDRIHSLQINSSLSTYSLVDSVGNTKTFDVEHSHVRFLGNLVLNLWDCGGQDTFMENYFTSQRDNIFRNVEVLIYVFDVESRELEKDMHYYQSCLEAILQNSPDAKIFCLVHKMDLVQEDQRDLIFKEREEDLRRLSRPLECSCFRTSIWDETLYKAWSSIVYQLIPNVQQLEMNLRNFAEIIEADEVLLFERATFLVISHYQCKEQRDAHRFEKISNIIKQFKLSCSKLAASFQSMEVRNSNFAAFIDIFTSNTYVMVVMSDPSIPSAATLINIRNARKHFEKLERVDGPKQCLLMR
inactive: IRAK-1-4 Inhibitor I 0.034 | ibrutinib 0.029 | [1] 0.08 | ralimetinib 0.002 | [2] -0.012 | [3] -0.162 | [4] 0.011 | pinometostat 0.039 | [5] -0.016 | [6] 0.026 | [7] 0.013 | [8] 0.018 | [9] 0.011 | [10] -0.01 | Nexturastat A -0.071 | vemurafenib 0.001 | [11] 0.028 | [12] -0.023 | givinostat -0.044 | barasertib -0.004

REL (UniProt Q04864)
Chain of UniProt Q04864 (Q04864 whole entry, looked up): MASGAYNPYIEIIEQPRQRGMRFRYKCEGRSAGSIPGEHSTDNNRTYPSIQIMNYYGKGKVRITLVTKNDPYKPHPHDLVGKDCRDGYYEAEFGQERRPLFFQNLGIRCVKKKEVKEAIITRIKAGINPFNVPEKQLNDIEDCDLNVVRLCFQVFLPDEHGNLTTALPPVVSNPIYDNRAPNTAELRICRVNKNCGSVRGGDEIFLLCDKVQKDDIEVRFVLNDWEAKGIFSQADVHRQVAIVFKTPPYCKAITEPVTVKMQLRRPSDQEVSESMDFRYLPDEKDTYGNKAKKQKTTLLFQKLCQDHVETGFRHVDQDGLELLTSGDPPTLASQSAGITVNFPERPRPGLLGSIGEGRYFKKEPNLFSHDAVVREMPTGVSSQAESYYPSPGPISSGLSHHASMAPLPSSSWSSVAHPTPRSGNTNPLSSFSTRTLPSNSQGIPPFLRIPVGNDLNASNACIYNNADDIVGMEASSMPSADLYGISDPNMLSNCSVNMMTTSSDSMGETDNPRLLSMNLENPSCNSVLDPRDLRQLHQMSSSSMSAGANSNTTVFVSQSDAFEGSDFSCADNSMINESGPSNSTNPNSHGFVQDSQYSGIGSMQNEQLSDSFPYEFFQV
inactive: IRAK-1-4 Inhibitor I -0.046 | ibrutinib -0.095 | [1] -0.017 | ralimetinib 0.037 | [2] -0.093 | [3] -0.074 | [4] 0.062 | pinometostat 0.089 | [5] -0.039 | [6] 0.005 | [7] 0.001 | [8] -0.044 | [9] 0.033 | [10] -0.004 | Nexturastat A -0.053 | vemurafenib 0.044 | [11] 0.077 | [12] -0.022 | givinostat 0.101 | barasertib 0.079

RHOXF2 (UniProt Q9BQY4)
Chain of UniProt Q9BQY4 (Q9BQY4 whole entry, looked up): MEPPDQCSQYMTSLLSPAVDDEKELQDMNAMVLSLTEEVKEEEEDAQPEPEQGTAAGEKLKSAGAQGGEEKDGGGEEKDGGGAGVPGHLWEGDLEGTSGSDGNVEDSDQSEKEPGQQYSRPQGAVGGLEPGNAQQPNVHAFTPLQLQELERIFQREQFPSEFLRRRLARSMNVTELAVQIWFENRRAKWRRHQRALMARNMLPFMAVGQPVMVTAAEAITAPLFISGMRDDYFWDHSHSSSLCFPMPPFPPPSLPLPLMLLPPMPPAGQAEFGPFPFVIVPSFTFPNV
inactive: IRAK-1-4 Inhibitor I 0.012 | ibrutinib 0.003 | [1] 0.002 | ralimetinib 0.051 | [2] -0.031 | [3] -0.03 | [4] 0.027 | pinometostat -0.037 | [5] 0.027 | [6] -0.007 | [7] -0.03 | [8] 0.034 | [9] -0.037 | [10] 0.021 | Nexturastat A 0.083 | vemurafenib -0.015 | [11] 0.012 | [12] -0.024 | givinostat 0.05 | barasertib 0.033

RBM17 (UniProt Q96I25)
Chain of UniProt Q96I25 (Q96I25 whole entry, looked up): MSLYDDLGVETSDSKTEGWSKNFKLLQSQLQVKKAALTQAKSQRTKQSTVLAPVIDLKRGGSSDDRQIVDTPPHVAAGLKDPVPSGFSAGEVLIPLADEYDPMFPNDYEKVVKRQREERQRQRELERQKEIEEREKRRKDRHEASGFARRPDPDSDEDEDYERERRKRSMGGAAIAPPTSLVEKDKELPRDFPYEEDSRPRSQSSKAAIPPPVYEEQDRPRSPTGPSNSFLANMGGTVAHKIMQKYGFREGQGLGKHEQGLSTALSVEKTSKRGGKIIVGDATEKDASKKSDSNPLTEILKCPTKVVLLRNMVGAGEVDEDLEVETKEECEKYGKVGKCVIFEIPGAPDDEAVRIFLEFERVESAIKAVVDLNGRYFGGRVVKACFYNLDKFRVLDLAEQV
inactive: IRAK-1-4 Inhibitor I -0.037 | ibrutinib 0.114 | [1] -0.179 | ralimetinib 0.158 | [2] -0.077 | [3] -0.053 | [4] 0.029 | pinometostat 0.11 | [5] -0.005 | [6] 0.012 | [7] -0.004 | [8] -0.036 | [9] 0.057 | [10] 0.012 | Nexturastat A 0.007 | vemurafenib 0.068 | [11] 0.118 | [12] 0.013 | givinostat 0.028 | barasertib 0.043

SAFB2 (UniProt Q14151)
inactive: IRAK-1-4 Inhibitor I -0.065 | ibrutinib -0.012 | [1] 0.026 | ralimetinib 0.037 | [2] 0.165 | [3] 0.042 | [4] 0.049 | pinometostat 0.05 | [5] 0.018 | [6] -0.074 | [7] 0.011 | [8] 0.068 | [9] -0.024 | [10] 0.011 | Nexturastat A 0.203 | vemurafenib -0.048 | [11] -0.038 | [12] 0.097 | givinostat -0.011 | barasertib -0.029

SCPEP1 (UniProt Q9HB40)
Chain of UniProt Q9HB40 (Q9HB40 whole entry, looked up): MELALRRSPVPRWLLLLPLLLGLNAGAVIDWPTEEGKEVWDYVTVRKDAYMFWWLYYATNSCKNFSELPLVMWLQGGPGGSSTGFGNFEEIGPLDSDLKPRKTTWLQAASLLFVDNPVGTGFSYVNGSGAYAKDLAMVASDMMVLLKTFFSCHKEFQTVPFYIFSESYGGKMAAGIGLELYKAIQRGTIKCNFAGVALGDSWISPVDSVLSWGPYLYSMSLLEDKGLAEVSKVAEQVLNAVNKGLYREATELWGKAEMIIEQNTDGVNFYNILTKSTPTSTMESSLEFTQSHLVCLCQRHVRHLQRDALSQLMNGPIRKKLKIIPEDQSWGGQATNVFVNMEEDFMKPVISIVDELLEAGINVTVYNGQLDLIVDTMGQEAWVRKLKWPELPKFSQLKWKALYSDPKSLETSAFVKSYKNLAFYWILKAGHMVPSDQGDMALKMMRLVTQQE
inactive: IRAK-1-4 Inhibitor I 0.044 | ibrutinib 0.072 | [1] -0.008 | ralimetinib -0.005 | [2] -0.038 | [4] 0.007 | pinometostat -0.032 | [5] -0.006 | [6] 0.073 | [7] -0.003 | [8] 0.016 | [9] 0.05 | [10] 0.022 | Nexturastat A -0.035 | vemurafenib 0.002 | [11] 0.013 | [12] -0.028 | givinostat -0.031 | barasertib 0.012
active: [3] -0.5

RBM26 isoform 2 (UniProt Q5T8P6)
Chain of UniProt Q5T8P6 (Q5T8P6 whole entry, looked up): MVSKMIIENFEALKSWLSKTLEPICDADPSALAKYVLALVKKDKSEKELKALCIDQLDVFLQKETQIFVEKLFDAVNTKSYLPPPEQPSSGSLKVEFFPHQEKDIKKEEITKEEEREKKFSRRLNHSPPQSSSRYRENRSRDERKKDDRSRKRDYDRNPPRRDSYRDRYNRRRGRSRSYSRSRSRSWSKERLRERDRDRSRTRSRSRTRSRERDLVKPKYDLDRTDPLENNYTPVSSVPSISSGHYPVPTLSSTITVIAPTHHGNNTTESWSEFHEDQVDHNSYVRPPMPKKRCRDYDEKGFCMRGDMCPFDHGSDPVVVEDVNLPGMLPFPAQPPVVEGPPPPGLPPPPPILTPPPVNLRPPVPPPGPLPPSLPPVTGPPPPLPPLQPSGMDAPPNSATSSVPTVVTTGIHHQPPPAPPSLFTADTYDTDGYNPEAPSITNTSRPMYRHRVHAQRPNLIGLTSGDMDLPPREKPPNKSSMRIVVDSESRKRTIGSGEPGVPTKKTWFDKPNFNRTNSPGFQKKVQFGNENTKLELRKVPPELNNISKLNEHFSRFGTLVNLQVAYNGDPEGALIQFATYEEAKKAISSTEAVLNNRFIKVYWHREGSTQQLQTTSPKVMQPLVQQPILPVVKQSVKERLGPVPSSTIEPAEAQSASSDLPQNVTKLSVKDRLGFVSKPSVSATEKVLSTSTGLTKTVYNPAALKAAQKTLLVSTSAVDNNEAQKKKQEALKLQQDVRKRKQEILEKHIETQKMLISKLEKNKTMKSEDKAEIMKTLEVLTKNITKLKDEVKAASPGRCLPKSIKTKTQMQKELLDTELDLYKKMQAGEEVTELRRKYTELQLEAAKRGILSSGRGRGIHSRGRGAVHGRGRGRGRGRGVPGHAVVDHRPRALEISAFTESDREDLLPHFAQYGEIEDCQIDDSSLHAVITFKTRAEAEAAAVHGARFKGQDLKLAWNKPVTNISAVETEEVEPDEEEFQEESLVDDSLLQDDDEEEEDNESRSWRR
inactive: IRAK-1-4 Inhibitor I -0.086 | ibrutinib 0.032 | [1] -0.179 | ralimetinib -0.021 | [2] -0.16 | [3] -0.295 | [4] 0.024 | pinometostat -0.022 | [5] 0.014 | [6] 0.06 | [7] 0.122 | [8] -0.088 | [9] 0.033 | [10] 0.116 | Nexturastat A -0.184 | vemurafenib 0.143 | [11] 0.09 | [12] -0.014 | givinostat 0.097 | barasertib 0.079

RNF14 (UniProt Q9UBS8)
inactive: IRAK-1-4 Inhibitor I 0.019 | ibrutinib 0.006 | [1] 0.011 | ralimetinib -0.008 | [2] -0.035 | [3] -0.039 | [4] 0.014 | pinometostat -0.075 | [5] 0.006 | [6] -0.05 | [7] 0.039 | [8] -0.034 | [9] 0.004 | [10] 0.05 | Nexturastat A -0.04 | vemurafenib 0.026 | [11] 0.04 | [12] 0.029 | givinostat -0.07 | barasertib 0.036
